# In PubChem BioAssay (NCATS):
# Results filed as inconclusive are left out. Where a call stands in place of a potency, no number is given. Active and inactive are the calls of the source. Unless noted, the call rests on the fitted dose curve; in most records, active means well fitted curve in the direction sought with a large enough effect; inconclusive means small, poorly fitted or top-dose-only effect, or another doubt; inactive means no such curve, though single readings can be large; an effect the other way counts as inactive or inconclusive.
# How the values were obtained:
# [1] = biological target: ATP-dependent 6-phosphofructokinase (Trypanosoma brucei brucei) (UniProt O15648); test: qHTS Assay to Find Inhibitors of T. brucei phosphofructokinase: hit validation (AID 492961);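 further: luminescence reports ADP formed as PFK phosphorylates fructose-6-phosphate with ATP; series mostly up to about 51 µM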
# Chain of ATP-dependent 6-phosphofructokinase (Trypanosoma brucei brucei) (O15648 whole entry, looked up): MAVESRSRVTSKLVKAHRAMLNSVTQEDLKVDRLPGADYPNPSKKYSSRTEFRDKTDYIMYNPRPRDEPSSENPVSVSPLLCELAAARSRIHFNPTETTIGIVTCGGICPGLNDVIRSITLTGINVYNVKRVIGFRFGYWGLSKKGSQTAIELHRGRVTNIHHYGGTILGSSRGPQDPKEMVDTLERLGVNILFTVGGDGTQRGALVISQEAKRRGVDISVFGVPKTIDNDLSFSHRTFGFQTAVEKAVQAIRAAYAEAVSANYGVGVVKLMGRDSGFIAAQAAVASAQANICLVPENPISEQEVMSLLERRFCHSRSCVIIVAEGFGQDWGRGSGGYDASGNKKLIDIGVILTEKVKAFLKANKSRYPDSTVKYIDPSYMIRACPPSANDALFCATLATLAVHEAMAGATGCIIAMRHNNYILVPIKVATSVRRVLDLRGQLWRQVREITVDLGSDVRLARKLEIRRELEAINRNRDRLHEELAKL
# How it was run: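 Measures ADP output of PFK (1.25 nM) at 0.1 mM ATP, 0.5 mM F6P, pH 8.0 TEA buffer with 5 mM MgCl2. No-enzyme wells define full inhibition; uninhibited enzyme wells define zero.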
# [2] = Validation screen for small molecules that induce DNA re-replication in MCF 10A normal breast cells (AID 463097); further: nearly all actives have a fitted effect of over 60% in size
# How it was run: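 250 MCF 10A cells/well; compound pin-transferred; 48 hr, 37 C, 5% CO2; Hoechst 40 min; imaged 405/500-530 nm. Hits = more high-intensity nuclei.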
# [3] = biological target: Ubiquitin carboxyl-terminal hydrolase 2 (Homo sapiens) (UniProt O75604); test: qHTS Validation Assay for Inhibitors of Ubiquitin-specific Protease USP2a Using CHOP2 as the Reporter (AID 463106)
# How it was run: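 Readout was coupled fluorescence (Ex 485/Em 531 nm), read 60 min after adding 25 nM final Ub-CHOP2 and 25 nM reporter substrate. Beforehand, 10 nM final USP2 core had 30 min at RT with compound in pH 8.0 buffer. Curves were fitted after normalization to NEM and flagged for artifacts using time-zero reads.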
# [4] = biological target: DNA polymerase III PolC-type (Bacillus subtilis (strain 168)) (UniProt P13267); test: qHTS Validation Assay for the Inhibitors of DNA Replication in Gram-Positive Bacteria (AID 485295);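 further: reconstituted holoenzyme with PolC plus beta clamp SSB and primase; PicoGreen fluorescence of double-stranded DNA made on primed circular M13 template; series mostly up to about 57 µM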
# Chain of DNA polymerase III PolC-type (Bacillus subtilis (strain 168)) (P13267 whole entry, looked up): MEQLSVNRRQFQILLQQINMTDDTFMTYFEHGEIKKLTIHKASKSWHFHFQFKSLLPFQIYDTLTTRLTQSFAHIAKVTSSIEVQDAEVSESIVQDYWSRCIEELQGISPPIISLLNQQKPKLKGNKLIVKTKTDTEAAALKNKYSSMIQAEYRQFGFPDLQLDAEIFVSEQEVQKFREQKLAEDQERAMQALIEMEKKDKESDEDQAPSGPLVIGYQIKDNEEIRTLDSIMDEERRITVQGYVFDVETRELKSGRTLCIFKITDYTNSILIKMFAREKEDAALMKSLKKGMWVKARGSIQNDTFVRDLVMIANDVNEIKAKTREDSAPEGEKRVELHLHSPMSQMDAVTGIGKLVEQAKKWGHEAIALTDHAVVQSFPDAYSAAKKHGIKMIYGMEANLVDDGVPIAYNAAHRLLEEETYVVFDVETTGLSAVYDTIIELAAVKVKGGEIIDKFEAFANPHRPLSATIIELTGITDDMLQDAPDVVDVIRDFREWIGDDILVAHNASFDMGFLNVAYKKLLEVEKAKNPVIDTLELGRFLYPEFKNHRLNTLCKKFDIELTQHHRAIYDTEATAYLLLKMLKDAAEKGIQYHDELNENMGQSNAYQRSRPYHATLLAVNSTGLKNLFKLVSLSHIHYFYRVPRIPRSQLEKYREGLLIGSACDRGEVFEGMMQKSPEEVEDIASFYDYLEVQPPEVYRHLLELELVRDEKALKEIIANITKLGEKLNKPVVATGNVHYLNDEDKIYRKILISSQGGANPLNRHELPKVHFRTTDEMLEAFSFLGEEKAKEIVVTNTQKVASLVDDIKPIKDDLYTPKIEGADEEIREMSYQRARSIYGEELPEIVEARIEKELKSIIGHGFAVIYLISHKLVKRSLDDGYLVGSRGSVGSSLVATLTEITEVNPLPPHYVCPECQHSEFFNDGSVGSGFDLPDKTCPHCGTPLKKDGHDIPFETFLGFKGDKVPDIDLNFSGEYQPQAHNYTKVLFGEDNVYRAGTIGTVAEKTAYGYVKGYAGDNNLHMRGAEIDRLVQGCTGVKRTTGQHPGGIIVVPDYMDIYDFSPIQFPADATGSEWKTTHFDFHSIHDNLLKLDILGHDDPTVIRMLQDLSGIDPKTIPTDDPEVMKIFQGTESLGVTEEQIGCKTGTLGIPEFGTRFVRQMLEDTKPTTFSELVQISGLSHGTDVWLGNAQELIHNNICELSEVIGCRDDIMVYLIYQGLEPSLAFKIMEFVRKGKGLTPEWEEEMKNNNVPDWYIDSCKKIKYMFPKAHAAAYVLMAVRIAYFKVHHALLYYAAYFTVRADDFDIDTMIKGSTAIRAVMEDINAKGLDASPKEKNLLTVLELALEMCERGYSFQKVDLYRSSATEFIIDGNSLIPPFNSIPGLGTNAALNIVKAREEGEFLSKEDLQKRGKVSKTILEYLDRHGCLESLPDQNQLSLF
# How it was run: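 PicoGreen fluorescence (ex 480–485/em 535–540 nm) reports dsDNA synthesized on ssM13Gori template with dNTPs/NTPs. Enzyme: holoenzyme rebuilt from purified PolC, beta subunit, SSB and primase. Compound preincubated before substrate addition; RT throughout.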
# [5] = biological target: Tumor susceptibility gene 101 protein (Homo sapiens) (UniProt Q99816); test: qHTS Validation Assay for Iinhibitors of HIV-1 Budding by Blocking the Interaction of PTAP/TSG101 (AID 485342; calls by dose curve)
# How it was run: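 FP read-out: FITC-PTAP peptide, 50 nM final, binding Tsg101 binding domain, 10 uM final; 20 min r.t.; 10 mM HEPES pH 7.5, 0.15 M NaCl, 0.01% Tween 20, 3 mM EDTA, 0.1 mM TCEP.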
# [6] = biological target: Beta-2 adrenergic receptor (Homo sapiens) (UniProt P07550); test: qHTS validation assay of beta-arrestin-biased ligands of beta2-adrenergic receptor (AID 485366)
# How it was run: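 Agonist activity is measured as luciferase luminescence downstream of beta-arrestin recruitment to recombinant beta2-AR in Tango cells. Exposure lasts 18 hr at 37 degrees C, and curves are categorized by r2, response size and activity.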
# [7] = biological target: ATP-dependent 6-phosphofructokinase (Trypanosoma brucei brucei) (UniProt O15648); test: qHTS Validation Assay to Find Inhibitors of T. brucei phosphofructokinase (AID 485368); conditions: outcome: dose series up to 57.5 µM
# How it was run: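 Inhibition derived from concentration-response curves of luminescence, ranked by r2, response size and curve class; the underlying reaction used 1.25 nM PFK, 0.1 mM ATP and 0.5 mM F6P, 45 min, room temperature.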
# [8] = biological target: Thioredoxin reductase 1, cytoplasmic (Rattus norvegicus) (UniProt O89049); test: qHTS Assay for Substrates of Mammalian Selenoprotein Thioredoxin Reductase 1 (TrxR1) (AID 488772);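 further: series mostly up to about 57 µM; a drop in NADPH fluorescence below the no-compound background marks a TrxR1 substrate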
# Chain of Thioredoxin reductase 1, cytoplasmic (Rattus norvegicus) (O89049 whole entry, looked up): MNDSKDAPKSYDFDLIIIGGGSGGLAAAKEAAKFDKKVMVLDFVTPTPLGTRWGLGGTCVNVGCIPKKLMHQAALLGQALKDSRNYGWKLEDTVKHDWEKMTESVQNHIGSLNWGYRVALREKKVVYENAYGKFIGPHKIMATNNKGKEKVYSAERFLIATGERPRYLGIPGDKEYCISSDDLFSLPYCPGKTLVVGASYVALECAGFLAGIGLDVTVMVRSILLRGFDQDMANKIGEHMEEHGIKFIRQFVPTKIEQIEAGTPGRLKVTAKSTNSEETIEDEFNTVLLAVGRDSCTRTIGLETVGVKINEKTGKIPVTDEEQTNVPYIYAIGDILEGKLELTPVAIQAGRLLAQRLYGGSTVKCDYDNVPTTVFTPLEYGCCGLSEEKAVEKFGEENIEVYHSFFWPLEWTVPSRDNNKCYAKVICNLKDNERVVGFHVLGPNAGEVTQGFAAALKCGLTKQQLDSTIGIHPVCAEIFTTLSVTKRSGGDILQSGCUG
# How it was run: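 In this dual-purpose format, potential substrates are identified from the first fluorescence read after selenite addition, not from the 8-minute delta. Rat enzyme is preincubated with NADPH and then with compound at ~22 deg C.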
# [9] = biological target: Thioredoxin reductase 1, cytoplasmic (Rattus norvegicus) (UniProt O89049); test: qHTS Assay for Inhibitors of Mammalian Selenoprotein Thioredoxin Reductase 1 (TrxR1) (AID 488773);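 further: drop in NADPH fluorescence over an 8 min run after selenite addition; series mostly up to about 57 µM; nearly all actives have a fitted effect of over 40% in size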
# How it was run: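 Inhibition is scored from the loss of NADPH fluorescence between first and last reads of an 8-min kinetic run. Selenite (400 uM) was the substrate, added after 15 min compound preincubation at room temperature.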
# [10] = biological target: Flap endonuclease 1 (Homo sapiens) (UniProt P39748); test: qHTS Validation Assay for the Inhibitors of Human Flap endonuclease 1 (FEN1) (AID 488816)
# Chain of Flap endonuclease 1 (Homo sapiens) (P39748 whole entry, looked up): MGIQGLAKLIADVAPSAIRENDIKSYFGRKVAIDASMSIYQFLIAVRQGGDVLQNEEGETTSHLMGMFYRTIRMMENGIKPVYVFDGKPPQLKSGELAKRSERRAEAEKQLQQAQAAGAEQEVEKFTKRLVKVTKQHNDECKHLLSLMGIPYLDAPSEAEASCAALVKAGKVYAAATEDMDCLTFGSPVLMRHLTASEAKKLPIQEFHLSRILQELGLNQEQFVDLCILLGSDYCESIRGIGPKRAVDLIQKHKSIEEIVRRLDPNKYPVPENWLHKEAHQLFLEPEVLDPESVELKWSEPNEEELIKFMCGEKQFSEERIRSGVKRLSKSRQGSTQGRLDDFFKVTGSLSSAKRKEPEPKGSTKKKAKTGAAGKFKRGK
# How it was run: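 qHTS format: compounds and 10 nM FEN1 incubated 15 min at room temperature before adding 50 nM substrate. Cleavage followed by reads at 0 and 15 min; normalized data fitted to a four-parameter Hill curve.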
# [11] = biological target: M-phase phosphoprotein 8 (Homo sapiens) (UniProt Q99549); test: qHTS Validation Assay for Inhibitors for MPP8 Chromodomain Interactions with Methylated Histone Tails (AID 488949);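 further: AlphaScreen signal from MPP8 chromodomain bound to biotinylated H3K9me3 peptide; top concentration of the series differs between compounds; nearly all actives have a fitted effect of over 55% in size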
# Chain of M-phase phosphoprotein 8 (Homo sapiens) (Q99549 whole entry, looked up): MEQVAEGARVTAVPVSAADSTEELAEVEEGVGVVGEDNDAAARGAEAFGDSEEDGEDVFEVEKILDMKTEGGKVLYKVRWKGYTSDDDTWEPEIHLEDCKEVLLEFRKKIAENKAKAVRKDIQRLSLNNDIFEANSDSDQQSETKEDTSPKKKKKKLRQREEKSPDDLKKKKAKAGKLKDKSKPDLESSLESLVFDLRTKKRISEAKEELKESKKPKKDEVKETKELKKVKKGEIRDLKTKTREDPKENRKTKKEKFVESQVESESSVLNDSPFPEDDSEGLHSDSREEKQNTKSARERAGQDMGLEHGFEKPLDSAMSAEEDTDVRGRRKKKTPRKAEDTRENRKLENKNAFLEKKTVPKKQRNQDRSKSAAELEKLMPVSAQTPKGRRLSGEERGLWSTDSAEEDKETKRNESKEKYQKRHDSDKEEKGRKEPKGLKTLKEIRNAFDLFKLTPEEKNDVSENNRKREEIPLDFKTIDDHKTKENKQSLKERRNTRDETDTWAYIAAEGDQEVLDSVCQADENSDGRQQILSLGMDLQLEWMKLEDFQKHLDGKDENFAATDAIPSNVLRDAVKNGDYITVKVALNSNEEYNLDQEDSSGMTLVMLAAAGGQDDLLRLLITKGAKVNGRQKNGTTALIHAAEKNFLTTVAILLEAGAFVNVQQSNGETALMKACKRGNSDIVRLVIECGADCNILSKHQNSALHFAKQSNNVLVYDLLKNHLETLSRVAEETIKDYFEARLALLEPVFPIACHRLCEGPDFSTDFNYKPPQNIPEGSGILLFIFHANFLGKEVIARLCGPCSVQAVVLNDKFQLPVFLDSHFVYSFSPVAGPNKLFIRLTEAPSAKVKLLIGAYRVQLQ
# How it was run: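 AlphaScreen read-out: streptavidin donor and nickel chelate acceptor beads (final 10 ug/mL), 30 min in the dark at RT. Complex of 50 nM MPP8 and 50 nM b-H3(1-18)K9me3 peptide had been exposed to compounds for 30 min beforehand.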
# [12] = biological target: Chromobox protein homolog 1 (Homo sapiens) (UniProt P83916); test: qHTS Validation Assay for Inhibitors of HP1-beta Chromodomain Interactions with Methylated Histone Tails (AID 488953);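 further: loss of AlphaScreen luminescence from HP1-beta binding biotinylated H3K9me3 peptide; series mostly up to about 110 µM; nearly all actives have a fitted effect of over 50% in size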
# How it was run: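 Disruption of preformed HP1-beta:H3K9me3 peptide complexes (both 50 nM, PBS pH 7.4 with 0.01% Tween-20) is measured by AlphaScreen after 30 min compound exposure at room temperature, using streptavidin donor and nickel chelate acceptor beads at 10 ug/mL final.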
# [13] = biological target: Methanococcus maripaludis chaperonin (MmCpn) (UniProt Q6LX38); test: High-Throughput Screening for Modulators of Cytosolic Chaperonin Activity: MmCpn Primary Screen (AID 488978);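 further: 50 nM MmCpn enzyme hydrolysing 30 µM ATP at 37 °C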
# How it was run: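 ADP formation read by HTRF Transcreener, 665/590 nm emission after 320 nm excitation. Enzyme: archaeal chaperonin at 50 nM final; substrate ATP 30 uM final; 10 min, 37C, after 5 min compound preincubation at RT.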
# [14] = biological target: Transient receptor potential cation channel subfamily V member 1 (Homo sapiens) (UniProt Q8NER1); test: HTS Assay for Compounds that Act as Enhancers of the Vanilloid Receptor 1 (AID 488979)
# How it was run: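 Calcium influx kinetics via Fluo-8 (480/520 nm) in TRPV1-expressing cells, 2000/well cultured overnight at 35.5C. Compound-alone read 3 min (agonist phase), followed by EC20 capsaicin challenge for 2 min (enhancer phase).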
# [15] = biological target: Thyrotropin receptor (Homo sapiens) (UniProt P16473); test: qHTS Assay for Antagonists of the Thyroid Stimulating Hormone Receptor (AID 488980); further: series mostly up to about 58 µM
# Chain of Thyrotropin receptor (Homo sapiens) (P16473 whole entry, looked up): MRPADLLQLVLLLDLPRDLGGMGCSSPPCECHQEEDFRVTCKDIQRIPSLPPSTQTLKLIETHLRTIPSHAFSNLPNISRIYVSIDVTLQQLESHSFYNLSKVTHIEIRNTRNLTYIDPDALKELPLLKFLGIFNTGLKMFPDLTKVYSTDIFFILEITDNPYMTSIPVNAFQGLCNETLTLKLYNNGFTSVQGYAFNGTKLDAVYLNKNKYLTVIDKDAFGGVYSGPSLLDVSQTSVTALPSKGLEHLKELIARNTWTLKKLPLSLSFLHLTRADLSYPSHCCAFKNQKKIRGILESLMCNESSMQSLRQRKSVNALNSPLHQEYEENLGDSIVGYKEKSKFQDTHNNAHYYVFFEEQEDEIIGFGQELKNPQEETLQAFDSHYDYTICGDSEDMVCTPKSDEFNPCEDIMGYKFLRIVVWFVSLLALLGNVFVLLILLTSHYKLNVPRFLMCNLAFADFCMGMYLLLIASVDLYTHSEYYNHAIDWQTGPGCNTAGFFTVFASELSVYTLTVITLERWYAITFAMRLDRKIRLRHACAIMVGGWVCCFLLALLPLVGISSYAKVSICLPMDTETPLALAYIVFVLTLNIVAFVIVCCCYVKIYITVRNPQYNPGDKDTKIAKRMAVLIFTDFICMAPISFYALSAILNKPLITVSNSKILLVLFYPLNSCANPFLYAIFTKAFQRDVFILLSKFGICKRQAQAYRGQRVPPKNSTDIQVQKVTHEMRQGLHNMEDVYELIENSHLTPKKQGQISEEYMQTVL
# How it was run: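 TSHR-HEK293 cells; 70 uM RO 20-1724 PDE inhibitor; compound + EC80 TSH (4 nM final); anti-cAMP cryptate antibody/cAMP-d2 in lysis buffer, 30 min RT; HTRF 665/620 nm read.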
# [16] = biological target: D(1A) dopamine receptor (Homo sapiens) (UniProt P21728); test: HTS Assay for Allosteric Agonists of the Human D1 Dopamine Receptor: Primary Screen for Agonists (AID 488981); further: potency means the concentration at half of the fitted maximal effect
# Chain of D(1A) dopamine receptor (Homo sapiens) (P21728 whole entry, looked up): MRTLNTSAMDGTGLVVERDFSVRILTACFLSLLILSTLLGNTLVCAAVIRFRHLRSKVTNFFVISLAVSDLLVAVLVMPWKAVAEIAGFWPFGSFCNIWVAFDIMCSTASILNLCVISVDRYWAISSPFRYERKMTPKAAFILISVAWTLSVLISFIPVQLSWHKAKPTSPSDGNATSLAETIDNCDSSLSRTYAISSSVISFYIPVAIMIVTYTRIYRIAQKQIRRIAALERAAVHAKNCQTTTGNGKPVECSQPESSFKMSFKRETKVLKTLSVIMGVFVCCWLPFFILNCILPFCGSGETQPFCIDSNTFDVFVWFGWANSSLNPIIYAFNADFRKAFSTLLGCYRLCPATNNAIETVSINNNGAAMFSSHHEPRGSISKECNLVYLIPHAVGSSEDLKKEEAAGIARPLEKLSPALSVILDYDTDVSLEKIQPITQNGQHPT
# How it was run: (§1)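 Calcium flux in an inducible, force-coupled HEK293 Trex D1 line (overnight at 30 C): agonist mode is the 180 s kinetic read after compound; potentiator mode is the following 180 s read after dopamine at EC20.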
# [17] = biological target: D(1A) dopamine receptor (Homo sapiens) (UniProt P21728); test: HTS Assay for Allosteric Agonists of the Human D1 Dopamine Receptor: Primary Screen for Antagonists (AID 488983);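 further: calcium flux response to an EC80 dopamine challenge measured with no-wash dye; nearly all actives have a fitted effect of over 65% in size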; further: potency means the concentration at half of the fitted maximal effect
# How it was run: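 Kinetic fluorescence at 1 cycle/sec tracked intracellular calcium in force-coupled, tetracycline-inducible HEK293 T-REx D1 cells. Loss of response to an EC80 dopamine dose, given 180 s after compound, marked antagonists.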
# [18] = Validation screen for small molecules that induce genotoxicity in human embryonic kidney (HEK293T) cells expressing luciferase-tagged ELG1 (AID 493106)
# How it was run: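 Cells were dispensed at 2,000 per well, then 23 nL compound or DMSO was pinned in. After 16 hr at 37 °C and 5% CO2, ONE-Glo reagent was added. Luciferase activity was measured following 30 min at room temperature.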
# [19] = biological target: ATPase family AAA domain-containing protein 5 (Homo sapiens) (UniProt Q96QE3); test: Validation screen for small molecules that inhibit ELG1-dependent DNA repair in human embryonic kidney (HEK293T) cells expressing luciferase-tagged ELG1 (AID 493107);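 further: cells co-treated with the DNA-damaging agent 5-fluorouridine alongside compound; series mostly up to about 46 µM; inhibitors lower the ELG1-luciferase luminescence signal; nearly all actives have a fitted effect of over 70% in size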
# How it was run: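 Cells are dispensed in 1536-well format, then 5-fluorouridine and compound are pinned in. After a 16 hr incubation at 37 °C and 5% CO2, ONE-Glo is added and luciferase measured on a CCD imager.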
# [20] = biological target: D(1A) dopamine receptor (Homo sapiens) (UniProt P21728); test: HTS Assay for Allosteric Agonists of the Human D1 Dopamine Receptor: Primary Screen for Potentiators (AID 488982)
# How it was run: as §1
smiles,measurement,setting,value
C=CCNC1=C2C[C@@H](C)C[C@H](OC)[C@H](O)[C@@H](C)/C=C(\C)[C@H](OC(N)=O)[C@@H](OC)/C=C\C=C(/C)C(=O)NC(=CC1=O)C2=O,outcome,[1],inactive
COC1C(OC(=O)/C=C/C=C/C=C/C=C/C(=O)O)CCC2(CO2)C1C1(C)OC1CC=C(C)C (stereo not drawn),outcome,[1],inactive
NCCCC(=O)O,outcome,[2],inactive
same,outcome,[3],inactive
same,outcome,[4],inactive
same,outcome,[5],inactive
same,outcome,[6],inactive
same,outcome,[7],inactive
same,outcome,[8],inactive
same,outcome,[9],inactive
same,outcome,[10],inactive
same,outcome,[11],inactive
same,outcome,[12],inactive
same,outcome,[13],inactive
same,outcome,[14],inactive
same,outcome,[15],inactive
same,Potency,[16],inactive
same,Potency,[17],inactive
same,outcome,[18],inactive
same,outcome,[19],inactive
CN[C@H]1CC[C@@H](c2ccc(Cl)c(Cl)c2)c2ccccc21,outcome,[3],inactive
same,outcome,[4],inactive
same,outcome,[5],inactive
same,outcome,[6],inactive
same,outcome,[7],inactive
same,outcome,[8],inactive
same,outcome,[9],inactive
same,outcome,[10],inactive
same,outcome,[11],inactive
same,outcome,[12],inactive
same,outcome,[13],inactive
same,outcome,[15],inactive
same,Potency,[16],11.2 µM (active)
same,outcome,[20],inactive
same,Potency,[17],10 µM (active)
same,outcome,[1],inactive
same,outcome,[18],inactive
CCCOc1ccc2nc(NC(=O)OC)sc2c1,outcome,[1],inactive
